From the supplement of paper PMC10338343
± gives the standard deviation.

Experiments:
[1] = tested on: MILI (PIWIL2) piRISC loaded with L1MC piRNA (26 nt); assay: pre-steady-state target cleavage rate (min^-1); guide: L1MC piRNA 5'p-UAACUAAAUACUAUGCAAGCUGUAGG; higher = faster piRNA-guided slicing of the target;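 note: 1 nM active piRISC with 0.1 nM target library at 33 °C single turnover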
In short: (§1)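 Active affinity-purified piRISC carrying one synthetic guide (1 nM) was mixed with a transcribed, DNA-blocked target RNA library […] in HEPES–potassium acetate buffer at 33 °C for 0–8 or 0–960 min, with or without 500 nM GTSF1 partner protein. Uncleaved targets were then sequenced and normalised to depth and to weakly complementary targets. Three trials were pooled, and k3 was capped at 0.0001 min^-1. A burst-and-steady-state fit was applied to obtain the pre-steady-state cleavage rate.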

[2] = tested on: EfPiwi piRISC loaded with L1MC piRNA (26 nt); assay: pre-steady-state target cleavage rate (min^-1); auxiliary factor: 500 nM Ephydatia muelleri Gtsf1; guide: L1MC piRNA 5'p-UAACUAAAUACUAUGCAAGCUGUAGG; MIWI and MILI are mouse PIWI proteins and EfPiwi is from a freshwater sponge; tags in brackets are library labels; higher = faster piRNA-guided slicing of the target
In short: as §1

[3] = auxiliary factor: 500 nM mouse GTSF1
[4] = auxiliary factor: none (no GTSF1)

Sequence	pre-steady-state target cleavage rate [1, 3]	pre-steady-state target cleavage rate [1, 4]	pre-steady-state target cleavage rate [2]
UCCUGCUACAGCUUGCAUAGUAUUUAUGUUA	0.182 ± 0.023	0.00699 ± 0.0022	0.00419 ± 0.0019
UCCUGGAACUGCUUGCAUACUAUUUAGUUA	0.076 ± 0.01	–	0.0046 ± 0.0019
UCCUGCUACAGCCUUGCAUAGUAUUUAGUUA	0.308 ± 0.025	0.00822 ± 0.0026	0.0116 ± 0.0041
UCCUGGAUGUGGUAGCAUAGUAUUUAGUUA	0.0258 ± 0.011	0.00767 ± 0.0031	0.00356 ± 0.0033
UCCUGGAUGUGCUUGCAUAUUAUUUAGUUA	0.0346 ± 0.0073	–	0.00647 ± 0.0022
UCCUGCUACAGCUUGCAUAGUUUUUACAAA	0.0689 ± 0.019	–	0.00339 ± 0.0026
UCCUCCUACAAGCUUGCAUAGUAUUUAGUUA	0.222 ± 0.016	0.00894 ± 0.0024	0.0104 ± 0.0039
UCCUGCUACAGCUUGCAUAGUAUUUAAUUA	0.126 ± 0.03	–	0.00612 ± 0.0025
UCCUGCUACAGCUUGCAUAGUAUAUAGUAA	0.0474 ± 0.018	–	0.00354 ± 0.0018
UCCUCCAUGAGCUUGCAUAGUAUUUACAAA	0.0266 ± 0.0095	–	0.00312 ± 0.0024
UCCUCCUAGAGCUUGCAUAGUAUUUAGAAA	0.069 ± 0.016	–	0.00517 ± 0.0019
UCCUGCUACAGCUUGCAUAGUAUUUAGUGUA	0.244 ± 0.048	–	0.00597 ± 0.0021
UCCUGGAUGUGCAUGCAUAGUAUUUAGAUA	0.146 ± 0.032	–	0.00317 ± 0.0024
UCCUGGAUGUCGAACGUUAGUAUUUUCAAA [g6:g13:cont:t1A]	–	< 0.0001	< 0.0001
UCCUGGAUGUCCGUUGCAUAGUAUUUAGUUA	0.0604 ± 0.018	0.008 ± 0.0033	0.00412 ± 0.0033
UCCUGGUAGAGCUUGCAUAGUAUUUAGAAA	0.128 ± 0.028	–	0.00392 ± 0.0022
UCCUGGAUGAGUCUUGCAUAGUAUUUAGUUA	0.105 ± 0.016	0.0093 ± 0.0029	0.00527 ± 0.0024
UCCUGCUACAGCAUGCAUAGUAUUUAGAAA	0.188 ± 0.041	–	0.00416 ± 0.0014
